In PubChem BioAssay (NCI):
About 83,000 compounds went through this panel and 20% of them were active in at least one assay; those are over-represented in the sample as a whole.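 Activity criterion: percent growth below 10, measured after cells in 96-well plates were exposed to a single compound concentration for 48 hours.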 Calls of active or inactive are those of the source.

System: SNB-75 CNS
Assay: NCI-60 one-dose screen, 48 h (100 = growth as untreated, 0 = no growth, -100 = all killed)
Details: 10 µM unless noted

Row | SMILES | growth
1 | CCNC(=O)Oc1ccc(/C(=C(/C)Cc2ccc(OC)cc2)c2ccc(OCCN3CCCCCC3)cc2)cc1 | 77.4% (inactive)
2 | NC(CSC(c1ccccc1)(c1ccccc1)c1ccc2c(c1)OCO2)C(=O)O (stereo not given) | 30.8% (inactive)
3 | Cn1ccnc1C(=O)/C=C/c1ccc(C(=O)Nc2ccc(F)cc2)cc1 | 33% (inactive)
4 | C=CCn1c(SCC(=O)Nc2ccc(C(=O)/C=C/c3ccc(OC)cc3)cc2)nnc1-c1ccccc1 | 70.6% (inactive)
5 | COc1ccccc1NC(=O)c1ccc(/C=C/C(=O)c2nccn2C)cc1 | -3.01% (active)
6 | CCC/C(=N\NC(N)=O)C(OC)OC | 67.9% (inactive)
7 | O=C1c2cccnc2C(=O)c2c1c(C(=O)OCCCN1CCCCC1)c1ccccn21 | -88.7% (active)
8 | O=C1CC2C=CCN2C=C1NC(=O)C1CCCCC1 (stereo not given) | 87.3% (inactive)
9 | O=C(Nc1ccccc1)c1sc(-c2ccccc2)cc1O | 82.6% (inactive)
10 | O=C1/C(=C/c2cccc([N+](=O)[O-])c2)COc2ccc(O)cc21 | 79.4% (inactive)
11 | COc1cc2c3c(c1O)-c1ccccc1[C@@H]1OC(=O)N(CC2)[C@H]31 | 90.5% (inactive)
12 | COC(c1ccc2ccccc2c1)C(C)C(F)F (stereo not given) | 95.9% (inactive)
13 | Nc1ncnc2c1c(-c1ccc(Oc3ccccc3)cc1)nn2CC1SSCC1O (stereo not given) | 43.5% (inactive)
14 | C/C(=C(\c1ccc(OCCN2CCCCCC2)cc1)c1ccc(OC(=O)Cc2ccccc2)cc1)c1ccc(Cl)cc1 | 39.7% (inactive)
15 | Cc1cc2oc(=O)cc(CP(=O)(O)O)c2cc1O | 75.3% (inactive)
